# Data taken from the supplement of paper PMC7156485.
# ± gives the standard deviation of the averaged measurements.
# Tests used:
# Conditions in all cases: concentration: 10 µM; 24 h
# [1] = tested on: HCC1569; assay: cell number relative to DMSO (% of DMSO); higher = more cells (less growth inhibition / toxicity)
# Method in brief: (§1)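 After 24 h at 37 °C with compounds at 10 µM, in triplicate, HCC1569 and TDF cells were fixed with 3.7% formaldehyde. Immunostaining used a rabbit anti-H1.0 antibody and an AlexaFluor 647 secondary, with DAPI, and six fields per well were imaged at ×10. H1.0 nuclear intensity or cell number is presented as percent of the plate control, from the median of replicates, with HCC1569 values smoothed for positional effects.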
# [2] = tested on: TDF; assay: as above
# Method in brief: as §1
# [3] = tested on: TDF; assay: H1.0 immunofluorescence intensity relative to DMSO (% of DMSO); higher = stronger H1.0 induction, active = 120 or more
# Method in brief: as §1
# [4] = tested on: HCC1569; assay: H1.0 immunofluorescence intensity relative to DMSO (% of DMSO); higher = stronger H1.0 induction, active = 140 or more
# Method in brief: as §1
# 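Throughout, for H1.0 immunofluorescence intensity relative to DMSO: TDF is a line of transformed human dermal fibroblasts of mesenchymal origin.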
# 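Throughout, for cell number relative to DMSO: TDF denotes transformed human dermal fibroblasts of mesenchymal origin.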
Structure (SMILES),cell number [1],cell number [2],H1.0 immunofluorescence intensity [3],H1.0 immunofluorescence intensity [4]
CN1CCC(=C2c3ccccc3C=Cc3ccccc32)CC1.Cl [Cyproheptadine hydrochloride],98,97.3,111 (inactive),120 (inactive)
CC(=O)Nc1nnc(S(N)(=O)=O)s1 [Acetazolamide],104,106,86.9 (inactive),83.3 (inactive)
CC(C)C(CO)Nc1nc(Nc2ccc(C(=O)O)c(Cl)c2)c2ncn(C(C)C)c2n1 (stereo not given) [Purvalanol B],101,110,93.1 (inactive),98.7 (inactive)
"CN1C2CCC1CC(NC(=O)c1nn(C)c3ccccc13)C2.O=C(O)C=CC(=O)O (stereo not given) [LY-278,584 maleate]",104,94.8,99.1 (inactive),93 (inactive)
"Cc1cccc(C(=O)NCN2CCN(c3ccccc3C#N)CC2)c1.O=C(O)C=CC(=O)O [PD 168,077 maleate]",105,107,97.3 (inactive),99.3 (inactive)
N#Cc1ccc(N2N=C3c4ccc(C(=O)O)cc4CCC3C2C2CCCC2)cc1Cl (stereo not given),101,110,85.4 (inactive),101 (inactive)
N#Cc1c(O)c2c(-c3ccc(-c4ccccc4O)cc3)csc2[nH]c1=O,102,92.5,98.8 (inactive),96.3 (inactive)
O=c1c(O)c(-c2ccc(O)cc2)oc2cc(O)cc(O)c12 [Kaempferol],98.4,93.9,93.5 (inactive),115 (inactive)
COc1cc2c(Nc3ccc(Br)cc3F)ncnc2cc1OCC1CCN(C)CC1 [Vandetanib],54.4,65.4,108 (inactive),142 (active)
CC1C(=O)N=C2Nc3cccc(Cl)c3CN21 (stereo not given) [Quazinone],111,106,94.9 (inactive),96.3 (inactive)
COc1ccc2c(c1)c(CC(=O)OCC(=O)O)c(C)n2C(=O)c1ccc(Cl)cc1 [Acemetacin],96.5,94.4,95.4 (inactive),104 (inactive)
CC1OC(OCC2OC(Oc3c(-c4ccc(O)c(O)c4)oc4cc(O)cc(O)c4c3=O)C(O)C(O)C2O)C(O)C(O)C1O (stereo not given) [Rutin],107,102,91.6 (inactive),88 (inactive)
O=c1c(-c2ccc(O)cc2)coc2cc(O)cc(O)c12,97.6,100,96.6 (inactive),104 (inactive)
"COC1C(N(C)C(=O)c2ccccc2)CC2OC1(C)n1c3ccccc3c3c4c(c5c6ccccc6n2c5c31)C(=O)NC4 (stereo not given) [Staurosporine, N-benzoyl-]",66,53.5,82.4 (inactive),108 (inactive)
CC(=O)O/N=C1\C(=O)N(Cc2cc(Cl)ccc2Cl)c2ccc(Cl)cc21,99.5,107,97.2 (inactive),99.5 (inactive)
COc1cc2nc(N3CCN(C(=O)C4COc5ccccc5O4)CC3)nc(N)c2cc1OC.CS(=O)(=O)O (stereo not given) [Doxazosin mesylate],99.9,103,95.5 (inactive),110 (inactive)
CC1CCN(CCC2CCCN2S(=O)(=O)c2cccc(O)c2)CC1.Cl (stereo not given),102,109,92.1 (inactive),107 (inactive)
COc1cc(C(O)C(=O)O)ccc1O (racemic),105,109,89.5 (inactive),91.2 (inactive)
Cc1ccc(-c2c(-c3nn(C)c4ncnc(N5CC[C@H](N6CCCCC6)C5)c34)cnn2C)cc1,99.6,96.4,103 (inactive),99.2 (inactive)
Nc1nc(=O)c2ncn(COCCO)c2[nH]1 [Acyclovir],98.8,104,90.2 (inactive),85.5 (inactive)
C[C@H](N[C@@H](CCc1ccccc1)C(=O)O)C(=O)N1CCC[C@H]1C(=O)O.O.O,102,94.9,101 (inactive),109 (inactive)
"CCOC(=O)c1csc(Nc2ccc(Cl)cc2)n1 [ethyl 2-(4-chloroanilino)-1,3-thiazole-4-carboxylate]",97,99.4,99.7 (inactive),113 (inactive)
FC(F)(F)c1ccc(CNc2ccc(Cc3c[nH]c4ncccc34)cn2)cc1,75.5,74.9,108 (inactive),139 (inactive)
CN(C)c1ccc(O)c2c1CC1CC3C(N(C)C)C(=O)C(C(N)=O)=C(O)C3(O)C(=O)C1=C2O.Cl (stereo not given),99.2,96.9,95.5 (inactive),91.5 (inactive)
CC(N)=NCCC[C@H](N)C(=O)O.Cl [L-N5-(1-Iminoethyl)ornithine hydrochloride],101,108,92.8 (inactive),93.3 (inactive)

Structure (SMILES),cell number [1],cell number [2],H1.0 immunofluorescence intensity [3],H1.0 immunofluorescence intensity [4]
CC(=O)OCC1(O)CC23CCC4c5ccoc5C=CC4(C)C2CCC1C3 (stereo not given) [Kahweol Acetate],103,95.3,105 (inactive),98.9 (inactive)
CCOC(=O)c1c(C)[nH]c(C=C2C(=O)Nc3ccccc32)c1C [VEGF Receptor 2 Kinase Inhibitor I],100,97.1,94.2 (inactive),103 (inactive)
CCC(C)n1ncn(-c2ccc(N3CCN(c4ccc(OCC5COC(Cn6cncn6)(c6ccc(Cl)cc6Cl)O5)cc4)CC3)cc2)c1=O (stereo not given) [Itraconazole],79.5,93,108 (inactive),149 (active)
CC[C@H](C)[C@H](N)C(=O)N1CCC[C@H]1C(=O)N[C@H](C(=O)O)[C@@H](C)CC,102,85.3,97.2 (inactive),103 (inactive)
"C=C1CCC(O)CC1=CC=C1CCCC2(C)C1CCC2C(C)CCC(O)C(C)(C)O [24(R),25-Dihydroxyvitamin D3]",105,98.9,101 (inactive),93.7 (inactive)
CC(C)(C)c1onc(OCP(=O)(O)O)c1CC(N)C(=O)O (stereo not given),104,113,91.2 (inactive),95.1 (inactive)
CCCCCCCCCCCC=CCCCCCC(=O)O [7(E)-Nonadecenoic acid],98.7,104,96.9 (inactive),94.3 (inactive)
"Br.Br.N=C(N)SCCc1ccc(CCSC(=N)N)cc1 [1,4-PBIT dihydrobromide]",96.8,101,92 (inactive),105 (inactive)
CN(C)CCC(c1ccc(Br)cc1)c1ccccn1.O=C(O)C=CC(=O)O (racemic),101,98.7,97.9 (inactive),94.6 (inactive)
CCCCCC=CCC=CCCCCCCCC(N)=O [Linoleamide],99.8,94.8,99.6 (inactive),99.2 (inactive)
CC(N)C12CC3CC(CC(C3)C1)C2 (stereo not given) [Rimantadine],99.7,107,93.4 (inactive),112 (inactive)
CN(C)CCCN1c2ccccc2Sc2ccc(Cl)cc21.Cl [Chlorpromazine hydrochloride],88.5,64.4,135 (active),144 (active)
Cc1ccccc1C(=O)c1ccc(Nc2ccc(Br)cc2N)cc1Cl,97.3,107,93 (inactive),117 (inactive)
O=C(O)CCCCC=CCC(O)C=CC=CC=CC(O)CCCC(=O)O (stereo not given) [20-Carboxy-leukotriene B4],102,103,91.1 (inactive),102 (inactive)
CCCCNC(=O)NS(=O)(=O)c1ccc(C)cc1 [Tolbutamide],102 ± 3.9,108 ± 11,93 (inactive),101 (inactive)
C=C1C(=O)OC2C1CCC(=C)C1CCC(=C)C12 (stereo not given) [Dehydrocostus lactone],83.9,64.3,110 (inactive),103 (inactive)
CNC(C)C1CCC(N)C(OC2C(N)CC(N)C(OC3OCC(C)(O)C(NC)C3O)C2O)O1 (stereo not given) [Gentamycin],100,95.4,95 (inactive),117 (inactive)
CC12C=CC(=O)C=C1CCC1C2C(=O)CC2(C)C1CCC2(O)C(=O)CO (stereo not given) [Prednisone],101,106,86.2 (inactive),122 (inactive)
"O=c1ccc2cc3ccoc3cc2o1 [7H-furo[3,2-g]chromen-7-one]",96.4,105,90.3 (inactive),93.5 (inactive)
O=C(Nc1ncc(-c2cc(C(F)F)nn2-c2c(Cl)cccc2Cl)s1)C1CC1,52.3,9.11,176 (active),149 (active)
CS(=O)(=O)CCNCc1ccc(-c2ccc3ncnc(Nc4ccc(OCc5cccc(F)c5)c(Cl)c4)c3c2)o1.Cc1ccc(S(=O)(=O)O)cc1.Cc1ccc(S(=O)(=O)O)cc1 [Lapatinib ditosylate],88.5,94.3,93.5 (inactive),110 (inactive)
COc1ccc2cc(C(C)C(=O)O)ccc2c1 (stereo not given) [Naproxen],99.9,83.8,98.1 (inactive),109 (inactive)
CN(c1ccccc1CNc1nc(Nc2ccc3c(c2)CC(=O)N3)ncc1C(F)(F)F)S(C)(=O)=O,54.4,22.4,113 (inactive),126 (inactive)
"OCCOc1ccc(/C(=C(/CCCl)c2ccccc2)c2ccccc2)cc1 [2-{4-[(1Z)-4-chloro-1,2-diphenyl-1-butenyl]phenoxy}ethanol]",101,96.7,100 (inactive),96.6 (inactive)
"CC(C)(C)C1(O)CCN2CC3c4ccccc4CCc4cccc(c43)C2C1.Cl (single isomer, unassigned; (+)) [(+)-Butaclamol hydrochloride]",54,49.9,126 (active),251 (active)
